# Measurements taken from PubChem BioAssay.
# Calls of active or inactive are those of the source. Cut-off read from the data, not from the text of the source, unless noted: active = inhibition above about 33%; inactive = the rest.
# Target: Steroidogenic factor 1 (Homo sapiens) (UniProt Q13285)
# Assay: inverse agonism at SF1 nuclear receptor – cell-based, luminescence, high throughput, counter-screen for LRH-1 inverse agonist project (AID 651614; in the data active = inhibition above about 44%;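 note: cells cotransfected with StAR promoter reporter and SF1 expression vector; 0% = vehicle on cells with receptor and 100% = vehicle on cells lacking receptor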)
# Settings: cell-based SF1 luciferase reporter, at 3.6 µM, hits give high values
# Sequence of Steroidogenic factor 1 (Homo sapiens) (Q13285 whole entry, looked up): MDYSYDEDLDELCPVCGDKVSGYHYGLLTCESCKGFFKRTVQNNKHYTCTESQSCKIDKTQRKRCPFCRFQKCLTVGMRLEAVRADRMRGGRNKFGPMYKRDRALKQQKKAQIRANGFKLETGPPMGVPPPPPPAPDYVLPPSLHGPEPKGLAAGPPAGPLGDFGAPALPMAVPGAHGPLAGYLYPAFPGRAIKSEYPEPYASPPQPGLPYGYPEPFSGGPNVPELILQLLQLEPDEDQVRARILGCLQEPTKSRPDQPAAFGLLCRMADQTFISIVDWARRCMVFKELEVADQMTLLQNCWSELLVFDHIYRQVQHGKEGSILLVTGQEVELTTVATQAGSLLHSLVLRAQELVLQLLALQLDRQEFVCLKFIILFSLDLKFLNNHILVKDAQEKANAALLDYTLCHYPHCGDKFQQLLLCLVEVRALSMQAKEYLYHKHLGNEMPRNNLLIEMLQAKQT
row,Compound,inhibition
1,Cc1ccc(C)c(NC(=O)CSc2nc3[nH]ncc3c(=O)[nH]2)c1,56% (active)
2,Cc1c(Cl)cccc1NC(=O)CSc1nc2ncc(Cl)cc2[nH]1,58% (active)
3,CCNc1nc(-c2sc(NC(=O)C(C)(C)C)nc2C)c(-n2cc(-c3ccccc3)nn2)s1,41.4% (inactive)
4,O=C(Nc1ccc(Cc2ccncc2)cc1)c1cccc([N+](=O)[O-])c1,51.9% (active)
5,COc1cc(C)c(C(=O)Oc2cc(C)c(C(=O)O)c(O)c2C)c(O)c1C,70.7% (active)
6,O=C(NC1CCCCC1)c1ccc([N+](=O)[O-])o1,54.4% (active)
7,CCCCc1c(O)nc(SCC(=O)Nc2ccc3c(c2)CCC3)[nH]c1=O,51.8% (active)
8,Cc1cc(Br)ccc1NC(=O)CN1C(=O)CCC1=O,72.2% (active)
9,O=C(CN1C(=O)NC2(CCOc3ccccc32)C1=O)Nc1cccc([N+](=O)[O-])c1 (stereo not given),53.6% (active)
10,CC(=O)Nc1ccc(NC(=O)CSc2ccc(-c3ccc(-n4ccnc4)cc3)nn2)cc1,53% (active)
11,Cc1ccc(NC(=O)CSc2ccc3c(c2)OCCO3)c(O)c1,46.5% (active)
12,CCCOc1ccc(Cn2cnc3ccccc32)cc1,52.4% (active)
13,Cc1ccc(NC(=O)c2ccc([N+](=O)[O-])o2)c(C)c1,54.6% (active)
14,Cc1nc2ccccc2n1/N=C/c1ccc([N+](=O)[O-])s1,71.4% (active)
15,CCOc1ccc(CCNC(=O)COC(=O)c2nc(Cl)ccc2Cl)cc1OCC,28.2% (inactive)
16,CCNC(=S)N1CCN(c2nc(CC)nc3sc4c(c23)CCCC4)CC1,37.6% (inactive)
17,COc1ccc(C2(C)NC(=O)N(CC(=O)Nc3ccc(C)cc3Br)C2=O)cc1OC (stereo not given),28.4% (inactive)
18,Cc1c(C(=O)NC(C)c2ccncc2)oc2ccccc12 (stereo not given),42.9% (active)
19,Cc1nnc(SCC(=O)Nc2ccc(N3CCN(S(C)(=O)=O)CC3)cc2)o1,50.2% (active)
20,CC(=O)Nc1ccc(C2=CC(=O)CC(C)(C)C2)cc1,55.8% (active)
21,COCC1CCCN(C(=O)c2cc(COc3ccc4ncccc4c3)on2)C1 (stereo not given),64.1% (active)
22,Cc1ccc(CNC(=O)CN2C(=O)NC3(CCCC3)C2=O)cc1,43.7% (active)
23,CCn1c(=S)sc2c(=O)n(CC(=O)Nc3ccc(Cl)cc3)c(C)nc21,46.7% (active)
24,O=C(Nc1cccc(NC(=O)c2ccccc2Cl)c1)c1ccc([N+](=O)[O-])o1,66.8% (active)
25,Cc1nnc(SCC(=O)Nc2sc3c(c2C(N)=O)CCCC3)[nH]c1=O,29.9% (inactive)

# Tested on: not listed separately
# Assay: compounds suppressing VP16-driven luciferase signal – cell-based, luminescence, high throughput, counter-screen for LRH-1 inverse agonist project (AID 651615)
# Settings: Gal4-VP16 luciferase reporter cells, at 3.6 µM, hits give high values
row,Compound,inhibition
1,Cc1ccc(S(=O)(=O)NCc2ccncc2)c(C)c1C,53.4% (active)
2,Nc1nc(-c2ccccc2)c(CCCOc2ccc(NC(=O)CBr)cc2)c(=O)[nH]1,-15.6% (inactive)
3,O=[N+]([O-])c1ccc(Sc2nnnn2-c2ccccc2)c(Cl)c1,-13% (inactive)
4,COc1ccnc(Oc2ccccc2)c1C(=O)N/C=N/OCc1ccccc1F,-12.9% (inactive)
5,CCC(c1nnnn1-c1c(C)cccc1C)N1CCN(c2ccc(C(F)(F)F)cc2[N+](=O)[O-])CC1 (stereo not given),10% (inactive)
6,CCC(=O)Nc1nnc(SCC(=O)NCCc2ccc(OC)c(OC)c2)s1,-15.4% (inactive)
7,COc1ccc(-c2cc3ccccc3oc2=O)cc1NC(=O)c1ccc([N+](=O)[O-])o1,-68.2% (inactive)
8,CCc1cc(=O)oc2c(C)c(OCC(=O)NCCCN3CCOCC3)ccc12,2.03% (inactive)
9,CCCc1cc(=O)oc2cc(C)cc(OCC(=O)Nc3ccccn3)c12,3.1% (inactive)
10,NC(=O)c1oc2ccccc2c1NC(=O)c1ccc([N+](=O)[O-])o1,-9.15% (inactive)
11,CCOC(=O)N1CCN(C(=O)CCl)CC1,-8.13% (inactive)
12,CN(C)c1ccc(C=c2c3ccccc3n3c2cc(-c2ccc(Cl)cc2)[n+]3C)cc1,86.3% (active)
13,COc1ccc(NC(=O)CSc2ncnc3c2cnn3Cc2ccccc2)cc1,2.38% (inactive)
14,COc1cc(C2c3cc4c(cc3OC(NNC(N)=S)C2C)OCO4)cc(OC)c1OC (stereo not given),14% (inactive)
15,CC(=O)Nc1cc(-c2ccccc2N(C)C)cn2c(-c3ccc(S(C)(=O)=O)cc3)cnc12,-14.6% (inactive)
16,Cc1ccc(C)c(NC(=O)CSc2nc3[nH]ncc3c(=O)[nH]2)c1,7.57% (inactive)
17,Cc1c(Cl)cccc1NC(=O)CSc1nc2ncc(Cl)cc2[nH]1,1.96% (inactive)
18,CCNc1nc(-c2sc(NC(=O)C(C)(C)C)nc2C)c(-n2cc(-c3ccccc3)nn2)s1,35.7% (active)
19,O=C(Nc1ccc(Cc2ccncc2)cc1)c1cccc([N+](=O)[O-])c1,0.73% (inactive)
20,COc1cc(C)c(C(=O)Oc2cc(C)c(C(=O)O)c(O)c2C)c(O)c1C,-10.6% (inactive)

row,Compound,inhibition
1,O=C(NC1CCCCC1)c1ccc([N+](=O)[O-])o1,-17.1% (inactive)
2,CCCCc1c(O)nc(SCC(=O)Nc2ccc3c(c2)CCC3)[nH]c1=O,0.43% (inactive)
3,Cc1cc(Br)ccc1NC(=O)CN1C(=O)CCC1=O,4.01% (inactive)
4,O=C(CN1C(=O)NC2(CCOc3ccccc32)C1=O)Nc1cccc([N+](=O)[O-])c1 (stereo not given),-15.2% (inactive)
5,CC(=O)Nc1ccc(NC(=O)CSc2ccc(-c3ccc(-n4ccnc4)cc3)nn2)cc1,-5.42% (inactive)
6,Cc1ccc(NC(=O)CSc2ccc3c(c2)OCCO3)c(O)c1,35.5% (active)
7,CCCOc1ccc(Cn2cnc3ccccc32)cc1,27.3% (inactive)
8,Cc1ccc(NC(=O)c2ccc([N+](=O)[O-])o2)c(C)c1,-6.21% (inactive)
9,Cc1nc2ccccc2n1/N=C/c1ccc([N+](=O)[O-])s1,29.6% (inactive)
10,CCOc1ccc(CCNC(=O)COC(=O)c2nc(Cl)ccc2Cl)cc1OCC,-0.88% (inactive)
11,CCNC(=S)N1CCN(c2nc(CC)nc3sc4c(c23)CCCC4)CC1,5.39% (inactive)
12,COc1ccc(C2(C)NC(=O)N(CC(=O)Nc3ccc(C)cc3Br)C2=O)cc1OC (stereo not given),0.45% (inactive)
13,Cc1c(C(=O)NC(C)c2ccncc2)oc2ccccc12 (stereo not given),-7.87% (inactive)
14,Cc1nnc(SCC(=O)Nc2ccc(N3CCN(S(C)(=O)=O)CC3)cc2)o1,-9.83% (inactive)
15,CC(=O)Nc1ccc(C2=CC(=O)CC(C)(C)C2)cc1,-10.9% (inactive)
16,COCC1CCCN(C(=O)c2cc(COc3ccc4ncccc4c3)on2)C1 (stereo not given),47.7% (active)
17,Cc1ccc(CNC(=O)CN2C(=O)NC3(CCCC3)C2=O)cc1,0.14% (inactive)
18,CCn1c(=S)sc2c(=O)n(CC(=O)Nc3ccc(Cl)cc3)c(C)nc21,19.1% (inactive)
19,O=C(Nc1cccc(NC(=O)c2ccccc2Cl)c1)c1ccc([N+](=O)[O-])o1,-5.43% (inactive)
20,Cc1nnc(SCC(=O)Nc2sc3c(c2C(N)=O)CCCC3)[nH]c1=O,-3.51% (inactive)
